Assay outcomes (PubChem)
APP 5UTR inh: APP translation inhibition; actives 0.82% (n = 190,000); inhibition, % at 2 µM; SH-SY5Y APP 5'UTR-luciferase reporter, luminescence;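 active means inhibition above a set limit, derived from the sample mean plus 3 SD, cut at about 45% in these data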
Ba/F3 V617F tox: reduce viability of Ba/F3 cells dependent on JAK2V617F; Ba/F3 EpoR-JAK2V617F viability, ATP luminescence; inhibition, % at 5.6 µM; actives 1.1% (n = 220,000); AID 1446;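 active means inhibition above the campaign mean plus 3 SD over all tested compounds, cut at about 24% in these data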;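 further: cytokine-independent growth of Ba/F3 cells driven by EpoR plus mutant JAK2; 0% = DMSO-treated cells and 100% = JAK inhibitor I control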
BaF3 parental: reduces parental Ba/F3 cell viability, JAK2V617F counter-screen; CellTiter-Glo ATP luminescence; inhibition, % at 5.6 µM; actives 1.1% (n = 220,000); AID 1486;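 active means inhibition above a per-campaign cutoff, the mean inhibition of all tested compounds plus 3 SD, cut at about 27% in these data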;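 further: 0% = DMSO wells and 100% = JAK Inhibitor I control wells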
IEC-6 tox: counter-screen for KLF5 inhibitors: cytotoxicity in IEC-6 cells; actives 0.78% (n = 290,000); IEC-6 cytotoxicity, luminescence viability; AID 1825; inhibition, % at 5 µM; in the data active means inhibition above about 22%;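 further: 0% = plate median of test compound wells and 100% = cytotoxic reference compound wells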
KLF5 inhibitor: suppresses KLF5 promoter-driven expression. inhibition, % at 5 µM. actives 0.23% (n = 290,000). DLD-1 KLF5 promoter-luciferase reporter, luminescence;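 active means inhibition above a per-plate limit of that plate's mean compound inhibition plus 3 SD, cut at about 60% in these data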;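 further: 0% = DMSO wells and 100% = LY294002 at 200 µM; higher means less KLF5 promoter-driven luciferase light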
aSyn UTR inh: MLPCN primary screen, SNCA 5' untranslated region; AID 1813; alpha-synuclein 5'UTR reporter, inhibitor activity; actives 0.82% (n = 300,000); inhibition, % (tested at 7.5 µM); in the data active means inhibition above about 60%;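 further: H4 neuroglioblastoma cells stably carrying SNCA 5'UTR luciferase fusion; 0% = DMSO wells and 100% = positive control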
Starred values were filed as active, the others as inactive. An excerpt weighted towards active compounds, which were near 2.2% of everything screened.

For CCc1ccc(/C=C2\SC(=S)N(CCC(=O)NC3=NCCS3)C2=O)cc1 the results were APP 5UTR inh 52.6*, Ba/F3 V617F tox -2.2, BaF3 parental -1.6, IEC-6 tox -0.4, KLF5 inhibitor 24.6 and aSyn UTR inh 89.5*.
Screening Nc1ccc(N2CCCCC2)cc1N1CCCCC1 returned APP 5UTR inh 3.6, Ba/F3 V617F tox 2.1, BaF3 parental 5.3, IEC-6 tox 6.2, KLF5 inhibitor -14.8 and aSyn UTR inh 84.6*.
Screening CCCCN=C(Nc1ccc(Cl)cc1)c1cccnc1 returned APP 5UTR inh -17.2, Ba/F3 V617F tox -1.6, BaF3 parental 7.8, IEC-6 tox -0.3, KLF5 inhibitor -11.4 and aSyn UTR inh 0.2.
COc1ccc(-c2oc3cc(OC)c(O)c(OC)c3c(=O)c2OC)cc1O was read as APP 5UTR inh 14.0, Ba/F3 V617F tox 7.8, BaF3 parental 1.3, IEC-6 tox 10.3, KLF5 inhibitor -25.5 and aSyn UTR inh 65.0*.
Screening O=C1CC(c2cccnc2)c2cc3c(cc2N1)OCCO3 (configuration not stated) returned APP 5UTR inh -7.8, Ba/F3 V617F tox 5.5, BaF3 parental 11.7, IEC-6 tox 7.2, KLF5 inhibitor -1.6 and aSyn UTR inh 36.9.
CCOc1cc(NC(=S)NCCCN(C)C)c(OCC)cc1NC(=O)c1cccs1 was read as Ba/F3 V617F tox 0.2, BaF3 parental 8.5, IEC-6 tox 1.4, KLF5 inhibitor -9.3 and aSyn UTR inh 0.2.
For COc1ccc(/C=C2\SC(=S)N(CCCC(=O)Nc3ccc(O)cc3)C2=O)cc1 the results were Ba/F3 V617F tox -2.6, BaF3 parental -1.2, IEC-6 tox -1.1, KLF5 inhibitor 26.6 and aSyn UTR inh 77.7*.
Screening CCc1ccc(NC(=O)CSc2ccc(-c3ccccn3)nn2)cc1 returned IEC-6 tox 18.4, KLF5 inhibitor -23.6 and aSyn UTR inh 7.1.
`COc1ccccc1OCC(=O)Nc1nnc(C2CCCC2)s1` gave IEC-6 tox -1.3, KLF5 inhibitor -34.6 and aSyn UTR inh -26.0.
For CCOc1ccc(N(CC(=O)NN=C2CCN(C)CC2)S(C)(=O)=O)cc1 the results were APP 5UTR inh 15.7, Ba/F3 V617F tox -3.3, BaF3 parental -0.7, IEC-6 tox -1.6, KLF5 inhibitor -4.2 and aSyn UTR inh -2.3.
CCc1nc(CN2CCCC(C(=O)c3ccc4c5c(cccc35)CC4)C2)c(C)[nH]1 (configuration not stated) was read as APP 5UTR inh -3.9, Ba/F3 V617F tox 2.7, BaF3 parental 82.0*, IEC-6 tox 9.7, KLF5 inhibitor -13.3 and aSyn UTR inh 30.8.
Screening CC(C)c1ccc(/C=N/Nc2cc(N3CCOCC3)nc(N3CCOCC3)n2)cc1 returned APP 5UTR inh -4.1, Ba/F3 V617F tox 0.0, BaF3 parental 4.2, IEC-6 tox -2.4 and KLF5 inhibitor -17.6.
Screening COc1cccc(NS(=O)(=O)c2ccc3c(c2)CCN3C(C)=O)c1 returned IEC-6 tox 6.4, KLF5 inhibitor -0.6 and aSyn UTR inh -19.4.
`CC(=O)Nc1ccc(S(=O)(=O)N2CCN(C(=O)c3ncoc3-c3ccccc3C)CC2)cc1` gave IEC-6 tox -0.3, KLF5 inhibitor 5.5 and aSyn UTR inh -15.6.
`CCOC(=O)c1[nH]ncc1CN1CCN(Cc2ccc(C)cc2)C(CCO)C1` (configuration not stated) gave APP 5UTR inh -10.0, Ba/F3 V617F tox 4.4, BaF3 parental 0.4, IEC-6 tox 5.5, KLF5 inhibitor -32.1 and aSyn UTR inh 13.8.
Cc1cc[n+](CC(=O)c2cccc([N+](=O)[O-])c2)c2ccccc12 was read as IEC-6 tox -1.4, KLF5 inhibitor 0.1 and aSyn UTR inh 17.0.
Screening CCc1nnc(NC(=O)CSc2nc3ccccc3o2)s1 returned APP 5UTR inh 46.9*, Ba/F3 V617F tox -0.9, BaF3 parental 3.4, IEC-6 tox 1.6, KLF5 inhibitor -23.3 and aSyn UTR inh -1.4.
Screening CC(=O)c1ccc(OCC(O)COc2ccc(C(C)=O)cc2)cc1 returned APP 5UTR inh 11.0, Ba/F3 V617F tox 3.3, BaF3 parental 95.6*, IEC-6 tox 0.6, KLF5 inhibitor -14.2 and aSyn UTR inh 12.1.
Clc1ccc(CSc2snnc2-c2ccccc2)c(Cl)c1 was read as APP 5UTR inh -37.3, Ba/F3 V617F tox 0.8, BaF3 parental 1.1, IEC-6 tox 0.1, KLF5 inhibitor -21.5 and aSyn UTR inh -120.8.
COc1cc(C(=O)Nc2nc(C)c(Cc3ccc4c(c3)OCO4)s2)cc(OC)c1OC was read as APP 5UTR inh 86.3*, Ba/F3 V617F tox 82.2*, BaF3 parental 74.0*, IEC-6 tox 15.5, KLF5 inhibitor -6.6 and aSyn UTR inh -25.4.
`CCOC(=O)Cc1csc(NC(=O)c2cc3c(s2)CCCC3)n1` gave APP 5UTR inh -44.1, Ba/F3 V617F tox -3.0, BaF3 parental 5.7, IEC-6 tox -3.3, KLF5 inhibitor -21.8 and aSyn UTR inh -18.2.
Screening CC(=O)N(Cc1ccc(F)cc1)C1=C(NCc2ccccc2)C(=O)c2ccccc2C1=O returned APP 5UTR inh 65.4*, Ba/F3 V617F tox 11.7, BaF3 parental 48.3*, IEC-6 tox 18.3, KLF5 inhibitor 41.6 and aSyn UTR inh 91.7*.
Cc1ccccc1OCc1n(CC(=O)OC2CC(C)CCC2C(C)C)c2ccccc2[n+]1C (configuration not stated) was read as APP 5UTR inh 8.2, Ba/F3 V617F tox 100.7*, BaF3 parental 79.8*, IEC-6 tox -4.2, KLF5 inhibitor -12.1 and aSyn UTR inh 84.8*.
CC(=O)c1c(C)oc2ccc(N(C(C)=O)S(=O)(=O)c3ccc(Cl)c([N+](=O)[O-])c3)cc12 was read as APP 5UTR inh -1.4, Ba/F3 V617F tox -5.6, BaF3 parental 0.2, IEC-6 tox -1.7, KLF5 inhibitor -19.8 and aSyn UTR inh 111.5*.
CC(=O)c1cccc(NC(=O)CN2C(=O)COc3ccc(S(=O)(=O)N4CCOCC4)cc32)c1 was read as IEC-6 tox 3.2, KLF5 inhibitor -1.3 and aSyn UTR inh 73.0*.
`CCOC(=O)C1CCCN(Cc2cc(=O)oc3cc(C)c(C)cc23)C1` (configuration not stated) gave APP 5UTR inh 9.3, Ba/F3 V617F tox 2.2, BaF3 parental 82.2*, IEC-6 tox -0.6, KLF5 inhibitor -14.8 and aSyn UTR inh -11.8.
COc1ccccc1CNCC(=O)Nc1ccc(C#N)cc1 was read as IEC-6 tox 5.3, KLF5 inhibitor -8.7 and aSyn UTR inh -3.2.
COc1ccccc1CC(=O)N1CCN(c2ccccn2)CC1 was read as APP 5UTR inh -3.1, Ba/F3 V617F tox -0.1, BaF3 parental 6.8, IEC-6 tox -0.3, KLF5 inhibitor -22.9 and aSyn UTR inh 0.3.
`Cc1nc2scc(-c3ccccc3)c2c(=O)n1N=C1C=CC(=O)C=C1` gave APP 5UTR inh 80.5*, Ba/F3 V617F tox 49.3*, BaF3 parental -9.9, IEC-6 tox 8.7, KLF5 inhibitor -25.6 and aSyn UTR inh -18.9.
